Source: PMC5540273 (PLoS ONE, 2017)

Legend:
Conditions in all cases: concentration: 1 μM, replicates: in singlicate; n = 1
JNK3 = system: T1, JNK3
T1 construct: gene MAPK10

KIT-autoinhibited = system: KIT-autoinhibited
KIT = system: KIT
LATS1 = system: LATS1
LATS2 = system: LATS2
LCK = system: LCK
LIMK1 = system: LIMK1
LIMK2 = system: LIMK2
LKB1 = system: T2, LKB1
T2 construct: gene STK11

LOK = system: T3, LOK
T3 construct: gene STK10
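Note: KINOMEscan kinase panel screen.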

SMILES | %Inh (JNK3) [%] | %Inh (KIT-autoinhibited) [%] | %Inh (KIT) [%] | %Inh (LATS1) [%] | %Inh (LATS2) [%] | %Inh (LCK) [%] | %Inh (LIMK1) [%] | %Inh (LIMK2) [%] | %Inh (LKB1) [%] | %Inh (LOK) [%]
Cn1cncc1-c1cc2c(Nc3ccc(OCc4ccccc4)cc3)ncnc2cn1 [GW281179] | 1 | 0 | 39 | 0 | 0 | 24 | 11 | 6 | 0 | 0
NS(=O)(=O)c1cccc(N/C=C2\C(=O)Nc3ccc(S(=O)(=O)Cc4c(Cl)cccc4Cl)cc32)c1 [GSK398099] | 7 | 0 | 15 | 41 | 22 | 13 | 7 | 28 | 0 | 0
COc1cccc(CNC(=O)NC2CCN(c3ccnc(Nc4ccc(F)cc4)n3)C2)c1 (stereo not shown) [GSK1379723] | 11 | 0 | 23 | 10 | 0 | 11 | 3 | 0 | 0 | 0
CN1c2ccc(-c3ccc(C(N)=O)cc3)cc2-c2[nH]ncc2S1(=O)=O | 0 | 20 | 0 | 9 | 0 | 5 | 0 | 0 | 10 | 5
CCc1ccc(-c2ccc3c(c2)-c2n[nH]cc2S(=O)(=O)N3C)cc1 | 0 | 0 | 7 | 0 | 0 | 4 | 0 | 0 | 17 | 3
CC(C)c1cc(-c2ccc3c(N)n[nH]c3c2)nc(N)n1 [GSK2250882] | 8 | 0 | 9 | 0 | 0 | 9 | 0 | 0 | 14 | 0
Cc1cccc2c(-c3ccncn3)c(-c3ccc(F)cc3)nn12 [GW515532] | 74 | 0 | 6 | 0 | 11 | 17 | 0 | 0 | 0 | 0
Cc1ccc(NC(=O)Nc2ccc(Cl)cc2)cc1-c1ccc(C(=O)Nc2ccncc2)cc1 [GSK1398472] | 1 | 4 | 99.9 | 2 | 0 | 60 | 28 | 67 | 0 | 35
Cc1nccc(-c2c(-c3ccc(F)cc3)ncn2CCCN2CCOCC2)n1.Cl [SB-282975] | 43 | 9 | 0 | 0 | 0 | 27 | 11 | 10 | 0 | 9
Cn1cnc2c(N)ncnc21 [SKF-97623] | 0 | 35 | 0 | 22 | 0 | 0 | 0 | 0 | 36 | 4
Cc1c(Cn2c(C)c(C)n3c(=O)cc(N4CCOCC4)nc23)cccc1C(F)(F)F [GSK2328680] | 0 | 0 | 9 | 86 | 1 | 18 | 8 | 4 | 18 | 0
Cc1ccccc1-c1cc(-c2c[nH]nc2-c2ccccn2)ccn1 [GW680061] | 32 | 0 | 39 | 0 | 0 | 5 | 0 | 0 | 0 | 0
COc1cccc(NC(=O)Nc2ccc(C)c(-c3ccc(C(=O)Nc4ccncc4)cc3)c2)c1 [GSK1398474] | 26 | 0 | 99.8 | 0 | 5 | 43 | 11 | 8 | 0 | 0
COc1ccc(Nc2nccc(N3CCC(NC(=O)C(C)c4ccc(Cl)cc4)C3)n2)cc1 (stereo not shown) [GSK1379735] | 0 | 5 | 31 | 4 | 0 | 33 | 19 | 0 | 0 | 0
Nc1ncnc2occ(-c3ccc4c(c3)CCN4C(=O)Cc3cc(F)ccc3F)c12 [GSK2645446] | 0 | 0 | 66 | 0 | 19 | 5 | 0 | 22 | 0 | 33
CC(C)c1ccc(O)cc1Nc1ccnc2ccc(C(F)(F)F)cc12 [GW482059] | 0 | 0 | 0 | 0 | 0 | 22 | 0 | 0 | 0 | 0
COC(=O)C(Cc1ccccc1)NC(=O)NC1CCN(c2ccnc(Nc3ccc(F)cc3)n2)C1 (stereo not shown) [GSK1379714] | 0 | 9 | 11 | 0 | 15 | 21 | 0 | 9 | 21 | 3

SMILES | %Inh (JNK3) [%] | %Inh (KIT-autoinhibited) [%] | %Inh (KIT) [%] | %Inh (LATS1) [%] | %Inh (LATS2) [%] | %Inh (LCK) [%] | %Inh (LIMK1) [%] | %Inh (LIMK2) [%] | %Inh (LKB1) [%] | %Inh (LOK) [%]
O=C1NC(=O)C(c2ccc(Cl)cc2)=C1Nc1cccc(Cl)c1 [SB-317651] | 54 | 15 | 0 | 0 | 9 | 0 | 0 | 7 | 23 | 0
COc1ccc(CSc2nnc(-c3ccc4c(c3)CCO4)o2)cc1 | 0 | 0 | 0 | 0 | 0 | 0 | 0 | 0 | 6 | 0
CC(=O)c1c(C)c2cnc(Nc3ccc(N4CCNCC4)cn3)nc2n(C2CCCC2)c1=O | 0 | 0 | 0 | 15 | 26 | 0 | 0 | 99.5 | 0 | 0
CSc1ccc(-c2nc3n(c2-c2ccncc2)CCC3)cc1 [SKF-105561] | 59 | 0 | 0 | 31 | 13 | 0 | 0 | 0 | 0 | 8
CC(=O)c1cccc(NC(=O)NC2CCN(c3ccnc(Nc4ccc(F)cc4)n3)C2)c1 (stereo not shown) [GSK1379710] | 22 | 4 | 49 | 0 | 2 | 12 | 11 | 22 | 23 | 0
CC(=O)c1c(C)c2cnc(Nc3ccn(C)n3)nc2n(C2CCCC2)c1=O | 0 | 0 | 0 | 0 | 4 | 8 | 23 | 0 | 0 | 15
CNC(=O)c1ccc(C)c(-n2c(C)cc(OCc3ccc(F)cc3F)c(Br)c2=O)c1 | 100 | 0 | 0 | 0 | 0 | 1 | 0 | 0 | 0 | 0
Fc1ccc(-c2nc[nH]c2-c2ccncc2)cc1 [SB-217360] | 98.6 | 21 | 0 | 0 | 0 | 25 | 0 | 0 | 0 | 16
COc1ccc(CSc2nnc(-c3ccc4nccn4c3)o2)cc1C(F)(F)F | 0 | 10 | 0 | 24 | 23 | 4 | 0 | 0 | 6 | 3
COc1ccc2cc(-c3nc(-c4ccccc4C(C)C)[nH]c3-c3ccncc3)ccc2c1 [SB-660566] | 44 | 0 | 0 | 0 | 0 | 11 | 8 | 0 | 0 | 61
CNCc1ccc2nc(NC(=O)c3ccc(C(C)(C)C)cc3)cn2c1 | 14 | 20 | 69 | 2 | 6 | 2 | 5 | 0 | 31 | 0
Nc1cccc(-c2ccc3c(N)n[nH]c3c2)n1 [GSK2192730] | 0 | 0 | 14 | 0 | 17 | 0 | 0 | 2 | 7 | 0
COc1ccc(Nc2nccc(N3CCC(NC(=O)C(C)c4ccc(Cl)cc4)CC3)n2)cc1 (stereo not shown) [GSK1379812] | 10 | 0 | 15 | 32 | 100 | 38 | 2 | 18 | 11 | 0
Fc1ccc(-c2nc3n(c2-c2ccncc2)CCS3)cc1 [GI98581] | 98.7 | 0 | 15 | 2 | 0 | 26 | 0 | 0 | 11 | 0
O=C1NC(=O)C(c2ccc(Cl)cc2)=C1Nc1ccc(O)cc1 [SB-340867] | 0 | 0 | 0 | 17 | 0 | 5 | 11 | 0 | 13 | 0
Cc1ccc(NC(=O)Nc2ccc(Cl)c(C(F)(F)F)c2)cc1-c1ccc(C(=O)Nc2ccncc2)cc1 [GSK1398470] | 0 | 45 | 99.5 | 0 | 15 | 57 | 28 | 14 | 6 | 65
Fc1ccc(-c2nn3cccc(F)c3c2-c2ccncc2)cc1 [GW475620] | 97.4 | 0 | 3 | 12 | 0 | 18 | 0 | 0 | 0 | 8
